Experimental data: PubChem BioAssay (Tox21)
Results filed as inconclusive are left out. Where a call stands in place of a potency, no number is given. Active and inactive are the calls of the source. Calls follow the shape of the dose curve; as a rule, active = well fitted cell-killing curve with a large enough effect in the repeat runs; inconclusive = weak or mixed curves, or effect the other way; inactive = no such curve, though single readings can be large or run the other way.

Experiment: qHTS assay to identify small molecule antagonists of the retinoid-related orphan receptor gamma (ROR-gamma) signaling pathway - cell viability counter screen (AID 1159520); also: nearly all actives have a fitted effect of over 50% in size
Details: Tet-on RORgamma CHO cells viability, ATP luminescence, 16 h; series mostly up to 92.4 µM
Description: U.S. Tox21 Program National Center for Advancing Translational Sciences [NCATS] NIH Chemical Genomics Center [NCGC] U.S. Environmental Protection Agency [EPA] National Institutes of Environmental Health Sciences [NIEHS] National Toxicology Program [NTP] U.S. Food and Drug Administration [FDA] Tox21 Assay Overview: Nuclear steroid hormone receptors are involved in many biological processes including inflammatory responses, cell proliferation, and apoptosis. Environmental factors or compounds disrupting these nuclear receptor pathways and gene expression may promote susceptibility to immunotoxicants and autoimmune diseases. One important group of these expression factors are the retinoid-related orphan receptors. To assess compounds that may interfere with the retinoid-related orphan receptor gamma (ROR-gamma) transcription factor, a cell-based luciferase assay was used. The CHO cell-based assay utilizes a TET-inducible ROR expression factor and ROR response element-LUC reporter gene. Reporter gene activity was induced using Doxycycline Hyclate and measured after 16 hr incubation. Tet-on ROR gamma CHO cells were used to screen against the Tox21 10K compound library for cytotoxicity by measuring the viability of the cells based on the quantitation of the ATP.
Tox21 Assay Protocol Summary: Tet-on ROR gamma CHO cells were dispensed at 1,000 cells in 4 uL of culture medium per well into white wall/solid bottom 1536-well plates using a Multidrop Combi (Thermo Scientific, Waltham, MA) dispenser. Following incubation at 37 C and 5% CO2 for 4 hr, 23 nL of compounds dissolved in DMSO, positive controls or DMSO only were transferred by a Pintool station (Kalypsys, San Diego, CA) and after 2 hr incubation at 37 C, one ul of 1 uM (final concentration) of Doxycycline Hyclate was added to all the wells by using a Flying Reagent Dispenser (FRD) (Aurora Discovery, San Diego, CA). After 16 hr incubation at 37 C and 5% CO2, 5 uL of CellTiter-Glo reagent (Promega Corporation, Madison, WI) was added to each assay plate using FRD. After 30 min incubation at room temperature, luminescence was quantified on a ViewLux plate reader (Perkin Elmer, Waltham, MA).
With `C=CC(=O)N1CCOCC1` the Potency was “inactive”. In the case of `O=[N+]([O-])c1ccc(CCO)cc1`, the Potency was “inactive”. For `CO[Si](CCCNCCC[Si](OC)(OC)OC)(OC)OC`, the Potency was “inactive”. In the case of `OCc1ccccn1`, the Potency was “inactive”. In the case of `O=Cc1ccccc1[N+](=O)[O-]`, the Potency was “inactive”. For `O=C(O)/C=C/c1ccc(/C=C/C(=O)O)cc1`, the Potency was “inactive”. For `O=c1[nH]c2ccccc2c(=O)n1CCCl`, the Potency was “inactive”. With `C=CCSCC1Nc2cc(Cl)c(S(N)(=O)=O)cc2S(=O)(=O)N1` (stereo not given) the Potency was “inactive”. For `NS(=O)(=O)c1cc2c(cc1C(F)(F)F)NC(Cc1ccccc1)NS2(=O)=O` (stereo not given), the Potency was “inactive”. With `Cc1nccn1CC1CCc2c(c3ccccc3n2C)C1=O` (stereo not given) the Potency was “inactive”. In the case of `CC(C)(O)c1ccccc1`, the Potency was “inactive”. In the case of `CC(=O)c1ccc(C)cc1`, the Potency was “inactive”. With `C=C(C)[C@@H]1CCC2=CC(=O)C[C@@H](C)[C@]2(C)C1` the Potency was “inactive”. With `C=CC(=O)OCCCCCC` the Potency was “inactive”. For `CC(=O)O[C@H](CC(=O)[O-])C[N+](C)(C)C`, the Potency was “inactive”. In the case of `c1ccc(CCCc2ccccn2)cc1`, the Potency was “inactive”. In the case of `C=CCOc1nc(OCC=C)nc(OCC=C)n1`, the Potency was “inactive”. For `Cc1nc(-c2ccc(OCC(C)C)c(C#N)c2)sc1C(=O)O`, the Potency was “inactive”. For `CC(O)CN(CCCN(C)C)CCCN(C)C` (stereo not given), the Potency was “inactive”. With `CCO[Si](CCCN=C=O)(OCC)OCC` the Potency was “inactive”. In the case of `C[N+](C)(C)CC[N+]1(C)Cc2c(Cl)c(Cl)c(Cl)c(Cl)c2C1`, the Potency was “inactive”. With `CNC(=O)c1c(I)c(NC(=O)CCCCC(=O)Nc2c(I)c(C(=O)O)c(I)c(C(=O)NC)c2I)c(I)c(C(=O)O)c1I` the Potency was “inactive”. In the case of `NC(=O)c1ncn([C@@H]2O[C@H](CO)[C@@H](O)[C@H]2O)c1N`, the Potency was “inactive”. With `CC(=O)NC(Cc1ccccc1)C(=O)O` (stereo not given) the Potency was “inactive”. For `Cc1ncc(CSSCc2cnc(C)c(O)c2CO)c(CO)c1O`, the Potency was “inactive”. With `NC(=O)c1c(Cl)cccc1Cl` the Potency was “inactive”. For `N[C@@H](CS)C(=O)O`, the Potency was “inactive”. With `CC(C)CCCC(C)NCCC(C)C` (stereo not given) the Potency was “inactive”. For `CC(C)[N+](C)(C)CC(O)COc1cccc2ccccc12` (stereo not given), the Potency was “inactive”. In the case of `CCCCCOC(=O)Nc1nc(=O)n([C@@H]2O[C@H](C)[C@@H](O)[C@H]2O)cc1F`, the Potency was “inactive”. With `O=C(O)c1ccccc1-c1ccc(C(F)(F)F)cc1` the Potency was “inactive”. For `CCCOc1ccccc1-c1nc2n[nH]nc2c(=O)[nH]1`, the Potency was “inactive”. For `CC(C)COC(=O)C(C)C`, the Potency was “inactive”. In the case of `NC1CCN(c2cccc(Cl)n2)CC1`, the Potency was “inactive”. With `CC(C)COC(=O)c1ccccc1O` the Potency was “inactive”. In the case of `CC(C)c1cccc(C(C)C)c1N`, the Potency was “inactive”. In the case of `Cc1cc(C)cc(OCC2CNC(=O)O2)c1` (stereo not given), the Potency was “inactive”. With `CCO[Si](C)(OCC)OCC` the Potency was “inactive”. In the case of `CCCCNc1ccccc1`, the Potency was “inactive”. With `OCCCCCCO` the Potency was “inactive”.
